These results are taken from PubChem BioAssay AID1851 (National Center for Advancing Translational Sciences (NCATS), 2009).

“And” between values parts separate entries of the source, which are not always exact repeats. Identical values can stand only once. Screen size: about 16,000 compounds; about 2,600 (16%) were called active. Inconclusive results (about 20%) are left out. Calls follow the shape of the dose curve; as a rule, active = well fitted curve in the direction sought with a large enough effect; inconclusive = small, poorly fitted or top-dose-only effect, or effect the other way; inactive = no such curve, though single readings can be large or run the other way. These entries were drawn from the full list.
% is scaled to controls: 0 for no effect and ±100 for the full control effect.

The target in the assay is Cytochrome P450 2D6 (Homo sapiens) (UniProt P10635). In words: Cytochrome panel assay with activity outcomes. Conditions: recombinant CYP, pro-luciferin dealkylation, luminescence, p450-cyp2d6; series mostly up to 57.1 µM; activity, negative = inhibition: at the top concentration.
Chain of Cytochrome P450 2D6 (Homo sapiens) (P10635 whole entry, looked up): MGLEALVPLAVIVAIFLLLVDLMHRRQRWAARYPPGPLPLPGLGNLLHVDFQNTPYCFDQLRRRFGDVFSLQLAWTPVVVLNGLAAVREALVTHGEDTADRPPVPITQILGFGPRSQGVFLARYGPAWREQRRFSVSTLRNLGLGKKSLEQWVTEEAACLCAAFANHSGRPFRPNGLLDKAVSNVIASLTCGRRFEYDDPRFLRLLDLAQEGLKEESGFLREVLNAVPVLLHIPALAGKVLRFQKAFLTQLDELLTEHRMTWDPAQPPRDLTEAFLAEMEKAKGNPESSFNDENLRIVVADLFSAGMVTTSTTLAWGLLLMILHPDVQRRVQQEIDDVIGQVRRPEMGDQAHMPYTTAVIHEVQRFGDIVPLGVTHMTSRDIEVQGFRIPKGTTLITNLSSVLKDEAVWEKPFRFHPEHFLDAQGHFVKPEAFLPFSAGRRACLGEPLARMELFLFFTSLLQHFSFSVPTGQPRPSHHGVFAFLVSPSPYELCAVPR
As for `Cc1ccc(S(=O)(=O)N(C)CC(=O)O/N=C(\N)c2ccccn2)cc1`, the “activity, negative = inhibition” value was -1.23% (inactive).
Turning to `Cn1c(=O)c(-c2cc(F)cc(F)c2)nc2cnc(Oc3ccccc3)nc21`, the “activity, negative = inhibition” value is -4.71% (inactive).
Regarding `O=C(Nc1ccccc1Cl)c1ccccc1Cl`, the “activity, negative = inhibition” value is -9.19% (inactive). As for `COc1ccc(-c2nc3cnc(Oc4cccc(Cl)c4)nc3n(C[C@H]3CCCO3)c2=O)cc1`, the “activity, negative = inhibition” value was 5.96% (inactive).
`CCOC(=O)c1c(C)n(C)c2ccc(OC)c(NS(=O)(=O)c3ccc(Cl)s3)c12`: the “activity, negative = inhibition” value was -0.0644% (inactive).
`COc1ccc(-c2nc(-c3cccc(C)c3)nc(N3CCN(C)CC3)c2C#N)cc1`: the “activity, negative = inhibition” value is -4.97% (inactive).
As for `COc1cccc(-c2[nH]nc3c2C(c2ccsc2)C(C#N)=C(N)O3)c1` (stereo unspecified), the “activity, negative = inhibition” value is -20.1% (inactive).
For the molecule `COC(=O)c1ccccc1OCC(=O)N1CCN(c2ccc(OC)cc2)CC1`, the “activity, negative = inhibition” value is 0.575% (inactive).
Same read-out and setting: to `C[C@@H]1C[C@H](C)CN(S(=O)(=O)c2cc(Cl)c(Oc3ccc([N+](=O)[O-])cc3Cl)c(Cl)c2)C1` belongs 2.46% [at 11.4 µM] (inactive).
As for `Cc1ccccc1OCC(=O)N/N=C1\CCOc2c(C)cccc21`, the “activity, negative = inhibition” value was 9.01% (inactive).
In the case of `COc1ccc(C(=O)N2CCC3(CCN(C(=O)Nc4cccc(F)c4)CC3)CC2)cc1`, the “activity, negative = inhibition” value is 4.46% (inactive).
For `Cn1c(=O)c2c(ncn2CCO)n(C)c1=O`, the activity, negative = inhibition is -0.742% [at 25.6 µM] (inactive).
Still for that read-out and setting: to `O=c1cnc2cnc(Oc3cccc(Cl)c3)nc2n1C[C@H]1CCCO1` belongs -10.4% (inactive); to `COc1ccc(C(=O)N2CCC3(CCCN(CC(C)C)C3)CC2)cc1`, -15% (inactive); to `O=C1C(Cc2ccccc2)NC(=S)N1c1ccccc1` (stereo unspecified), 6.7% (inactive).
Still for that read-out and setting: the same measure for `O=C1C[C@@H](O)[C@@H](O)[C@H]2[C@@H]3C(=O)N(C[C@@H]4CCCO4)C(=O)[C@@H]3CC[C@H]12`: 4.56% [at 11.4 µM] (inactive) and 6.17% [at 11.4 µM] (inactive); for `Cc1nn(Cc2ccc(Cl)cc2Cl)c(C)c1NC(=O)c1sc2ccccc2c1Cl`: -13% (inactive).
Regarding `CCCS(=O)(=O)N1CCCC(C(=O)NCCN2CCC(Cc3ccccc3)CC2)C1` (stereo unspecified), the half-maximal activity concentration (AC50) was 0.501 µM (active).
Regarding `C[C@@H]1/C=C\CC(=O)OC[C@H](C)C(=O)N[C@@H](C)C(=O)OC1`, the “activity, negative = inhibition” value was -1.56% [at 11.4 µM] (inactive).
With `CO[C@@H]1/C=C\CC(=O)N[C@@H](C)C(=O)OC[C@@H](OC)[C@H](C)CCCC(=O)OC[C@H]1C`, the “activity, negative = inhibition” value is 17% [at 11.4 µM] (inactive).
Consider `C=CCC(C)(NCc1ccccc1)c1ccco1` (stereo unspecified), for which the AC50 was 3.98 µM (active).
Same read-out and setting: to `C/C(CCc1ccc2c(c1)OCO2)=N\N=C1\NC(=O)CC(C(=O)Nc2ccccc2)S1` (stereo unspecified) belongs 8.91 µM (active).
Turning to `Cc1nc2ncnn2c(C)c1CCC(=O)NCc1ccco1`, the “activity, negative = inhibition” value is -13% (inactive).
Turning to `CCCS(=O)(=O)N1CCCC(C(=O)NCC2CCCO2)C1` (stereo unspecified), the “activity, negative = inhibition” value is -2.53% (inactive).
Turning to `c1cncc(-c2nc(N3CCNCC3)c3ccccc3n2)c1`, the AC50 is 7.94 µM (active).
Take `c1ccc(CN2CCC3(CCCc4ccccc43)CC2)cc1`: the concentration at half-maximal activity (AC50) was 0.251 µM (active).
Consider `CC(C)OC(=O)C(CC(=O)O)N1CCOCC1` (stereo unspecified), for which the “activity, negative = inhibition” value is 5.53% (inactive).
As a reminder, the AC50 is the midpoint of the concentration-response curve, whichever way the signal moves.
On to `COc1ccccc1CN1CCC2(CC1)CCN(C(C)=O)CC2`, for which the AC50 was 5.01 µM (active).
`O=C(Nc1cccc(C(F)(F)F)c1)c1n[nH]c(Cn2cncn2)n1`: the “activity, negative = inhibition” value is -26.4% (inactive).
For `O=C(Nc1ccccc1C(=O)Nc1ccc2c(c1)OCO2)c1ccco1`, the AC50 is 12.6 µM (active).
Consider `O=C(O)CSc1sc(=S)sc1SCC(=O)O`, for which the “activity, negative = inhibition” value is -6.18% (inactive).
As for `CCNCc1cc(OCC)c(OCC(=O)NCCc2ccccc2)cc1Cl`, the AC50 was 12.6 µM (active).
With `Cc1cc(C(=O)N/N=C/c2cccc([N+](=O)[O-])c2)c(C)o1`, the “activity, negative = inhibition” value was -11.5% (inactive).
On the same count and under the same terms, the same measure for `CCCCc1ccc(-c2nc(NC(=O)C3C4CCC(O4)C3C(=O)O)sc2C)cc1` (stereo unspecified): -28.7% (inactive).
In the case of `O=C1C=C(Nc2ccc(Cl)cc2)CC(c2ccc(Cl)cc2)C1` (stereo unspecified), the AC50 is 8.91 µM (active).
`Cc1cccc2cc(=O)[nH]c(C)c12`: the “activity, negative = inhibition” value is 1.29% (inactive).
For the molecule `COc1cccc(Nc2ncc3nc(-c4ccc(F)cc4)c(=O)n(CCC#N)c3n2)c1`, the “activity, negative = inhibition” value is -3.04% (inactive).
For `Cc1cc(C(=O)CC#N)c(C)n1CC(F)(F)F`, the “activity, negative = inhibition” value is 8.26% (inactive).
Consider `O=c1[nH]c2cc(Br)cnc2nc1/C=C(\O)c1ccc(F)cc1`, for which the “activity, negative = inhibition” value was -12.9% (inactive).
In the case of `CN1CCN(/C=N/C2=C(C#N)C(c3ccccc3)C3=C(CC(C)(C)CC3=O)O2)CC1` (stereo unspecified), the “activity, negative = inhibition” value was 5.01% (inactive).
On the same count and under the same terms, to `COc1ccc(NC(=O)N2CCCC3(CCN(C(=O)c4cnccn4)CC3)C2)cc1` belongs 4.29% (inactive); to `Cc1cc(C)cc(-n2nnnc2-c2cn(C)nc2C(F)(F)F)c1`, -20.2% (inactive).
Same read-out and setting: the same measure for `O=C(c1cccc(F)c1)N1CCC2(CCCN(c3cccc(-c4ccccc4)c3)C2)CC1`: -11.4% (inactive); for `COCCNc1nc(-c2ccccc2C(F)(F)F)nc2ccccc12`: -2.92% (inactive).
With `Cn1c(=O)c2[nH]c(SCCN3CCOCC3)nc2n(C)c1=S`, the activity, negative = inhibition is 0.168% [at 11.4 µM] (inactive).
For `COC(=O)N1CCC2(CCCN(Cc3ccccc3OC)C2)CC1`, the AC50 was 3.16 µM (active).
For `Cc1ccc(-c2csc(NC(=S)NC(=O)/C=C/c3ccco3)n2)cc1`, the “activity, negative = inhibition” value was 15.4% (inactive).
Turning to `Cc1ccnc(NCn2nnc3ccccc32)c1`, the “activity, negative = inhibition” value is -14.9% (inactive).
Consider `Nc1cc(Cl)ccc1Oc1ccc(Cl)cc1`, for which the AC50 was 15.8 µM (active).
Consider `CCOc1ccc(CCNC(=O)C2CCN(S(=O)(=O)CC)CC2)cc1OCC`, for which the “activity, negative = inhibition” value is -2.78% (inactive).
Same read-out and setting: the same measure for `O=C(N/N=C/c1ccccn1)c1ccco1`: -15.4% (inactive).
